# Sampled rows, rich in hits. Any-hit rate of the full collection: about 3.5%.
# UGM FP inh = blocks M. tuberculosis UGM enzyme | 320,000 compounds, 0.06% hits | inhibition, % at 10 µM | purified UGM, fluorescence polarization probe displacement; in the data active = inhibition above about 10%, passing the limit was not always enough
# Rv3671c inh = Rv3671c (M. tuberculosis) protease inhibition; P9WHR9; inhibition, % at 5.96 µM; 320,000 compounds, 0.048% hits; AID 2606; in the data active = inhibition above about 38%;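 note: extracellular domain of Rv3671c used as enzyme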
# GDH-TPI counter = counter-screen for M. tuberculosis FBA inhibitors: GDH-TPI coupled enzymes | GDH-TPI coupled enzyme counterscreen, NADH absorbance | inhibition, % at 4.8 µM | 360,000 compounds, 1.2% hits; in the data active = inhibition above about 30%
# Mtb FBA inh = inhibits M. tuberculosis FBA enzyme. purified M. tuberculosis FBA, fluorescence read-out. inhibition, % at 1 µM. 360,000 compounds, 2.3% hits. AID 588726; in the data active = inhibition above about 27%
# Target sequence (P9WQA3 whole entry, looked up): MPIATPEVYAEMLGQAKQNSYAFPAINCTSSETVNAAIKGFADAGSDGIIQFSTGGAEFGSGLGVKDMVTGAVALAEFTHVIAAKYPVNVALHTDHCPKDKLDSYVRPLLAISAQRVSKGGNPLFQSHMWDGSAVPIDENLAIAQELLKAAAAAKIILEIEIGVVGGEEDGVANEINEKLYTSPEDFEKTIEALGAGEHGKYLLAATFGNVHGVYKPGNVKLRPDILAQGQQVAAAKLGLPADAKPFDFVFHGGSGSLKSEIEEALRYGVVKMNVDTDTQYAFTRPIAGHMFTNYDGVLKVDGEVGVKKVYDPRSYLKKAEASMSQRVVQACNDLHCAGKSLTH
# Numbers stand for hits; – = inactive; · = not tested or not shown; + = active, no number.
SMILES,UGM FP inh,Rv3671c inh,GDH-TPI counter,Mtb FBA inh
CSc1ccccc1N=Cc1nc(-c2ccccc2)oc1O,–,–,–,–
CCOC(=O)N1C/C(=C\c2ccccc2)C(=O)/C(=C/c2ccccc2)C1,·,·,–,–
CN(C)c1ccc(N=Cc2nc(-c3ccccc3)oc2O)cc1,15,–,–,–
CCOc1ccc(N=C(C)C2=C(O)c3ccccc3C2=O)cc1,–,–,–,–
CN(Cc1ccccc1)S(=O)(=O)CCNC(=O)c1ccc2c(c1)OCO2,–,–,–,–
COc1ccc(S(=O)(=O)N(C)C)cc1NC(=O)c1ccc(OCC(=O)N2CCOCC2)c(OC)c1,·,–,–,–
CN(c1ccccc1)S(=O)(=O)c1cccc(NC(=O)CSc2ncc(C(F)(F)F)cc2Cl)c1,–,–,–,–
O=S(=O)(N/N=C\C=C\c1ccccc1)c1ccc(Br)cc1,–,–,38.8,–
S=c1ncc2[nH]c(=S)[nH]c2[nH]1,·,·,35.7,–
O=C(N/N=C/c1ccc(N2CCOCC2)s1)c1ccc(NS(=O)(=O)c2cccs2)cc1,–,–,45,–
CC(=O)c1sc(=S)n(-c2ccccc2)c1C,–,–,68.3,–
O=c1[nH]c(/C=C\c2cccc(F)c2)nc(O)c1[N+](=O)[O-],–,–,31,–
CN1C(=O)c2ccc(NC(=O)CSc3ccccc3)cc2C1=O,–,–,–,–
C=C(C)Cn1c2ccc(NC(=O)NCc3ccc(F)cc3)cc2c(=O)n1C,·,·,–,190
CC1(C)CC(=O)c2sc(NC(=O)C3COc4ccccc4O3)nc2C1 (stereo unspecified),–,–,33.6,–
COc1cccc(/C=N/Nc2cc(-n3nc(C)cc3-c3ccccc3)ncn2)c1O,–,–,34.6,–
CC(C)N1CCC(N2CCN(CC#Cc3ccccc3)CC2CCO)CC1 (stereo unspecified),–,–,–,–
CCOC(=O)C(NC(=O)c1ccccc1)=C1C=C(C)OC(C)=C1,–,–,41.7,–
COc1ccc2nc3oc(C(=O)Nc4ccc(OC)c(OC)c4)cc3cc2c1,–,–,–,–
COc1ccc(N2CCN(C(=O)C(=O)c3c(C)[nH]c4ccccc34)CC2)cc1,–,–,–,–
CN1CCc2c(sc3c2C(=O)NC(c2cccc(OC(=O)c4cccs4)c2)N3)C1 (stereo unspecified),–,–,–,–
CN(Cc1ccco1)C(=O)[C@H](Cc1ccccc1)NC(=O)CC[C@H]1O[C@@H](n2ccc(=O)[nH]c2=O)[C@H](O)[C@@H]1O,·,·,·,–
CCc1ccc(/C=C2/C(=O)NC(=O)N2C(C)=O)cc1,–,–,40.0,–
COc1ccc2nc(-c3ccccc3)nc(SC)c2c1,·,·,–,–
CCOC(=O)c1ccc(-c2ccc(/C=N/NC(=O)Cc3nnc(N)s3)o2)cc1,–,–,40,–
SMILES,UGM FP inh,Rv3671c inh,GDH-TPI counter,Mtb FBA inh
Cc1cc(N(C)Cc2ccccc2)nc2cc(O)ccc12,–,–,–,+
COCCNC(=O)c1c(N)n(CCCn2ccnc2)c2nc3ccccc3nc12,–,–,–,131.6
COc1cccc(N2CC(=O)Nc3c(oc4nc(-c5ccccc5)cc(C)c34)C2=O)c1,–,–,35,–
CCS(=O)(=O)N1CCc2nc(-c3ccccc3)sc2C1,–,–,–,–
CC1(C)CC(=O)c2sc(NC(=O)CN3CCOCC3)nc2C1,–,–,–,–
CC(=O)c1c(C)[nH]c(C(=O)CN2C(=O)NC(CCc3ccccc3)C2=O)c1C (stereo unspecified),–,–,–,–
Cn1c(=O)c2cc(NC(=S)NCc3ccccc3F)ccc2n1Cc1ccc(F)cc1,·,·,–,–
COC(=O)c1ccc2nc(-c3ccc(OC)c(OC)c3)c(Cc3ccsc3)n2c1,·,·,·,–
CCOc1cc(CN2CCCCC2)ccc1OC,–,–,–,–
COc1cc(/C=N/NC(=O)c2ccc(NS(=O)(=O)c3cccs3)cc2)cc(OC)c1O,–,–,39,–
COc1ccc(N2CCN(C(=O)C(=O)c3cn(CC(=O)N4CCCC4)c4ccccc34)CC2)cc1,·,·,–,–
COc1ccc2c(c1)/C(=C\c1cccc(/C=C3/C(=O)Nc4ccc(OC)cc43)n1)C(=O)N2,·,·,33,–
CC1CCc2sc(C(=O)NC3CCCCC3)cc2C1 (stereo unspecified),–,–,–,–
COc1ccc(C(=O)N/C(=C/c2cccs2)c2nc3ccccc3[nH]2)cc1OC,–,–,47.5,–
CCSc1nc2sc3c(c2c(=O)n1-c1ccccc1)CCN(C)C3,–,–,–,–
CCOc1ccccc1-n1c(N)c(C(N)=O)sc1=S,–,–,31.5,–
CC(C)C[C@H]1C(=O)N2CCC[C@H]2[C@]2(O)O[C@](NC(=O)[C@@H]3C=C4c5cccc6[nH]cc(c56)C[C@H]4N(C)C3)(C(C)C)C(=O)N12,–,–,–,–
CCCCOc1ccc(C(=O)N/C(=C/C=C/c2ccccc2)C(=O)NCCO)cc1,–,–,31,–
NC(=S)NN=Cc1nccc2c(N)cccc12,·,·,–,–
Cc1c(/C=N/Nc2nc3ccccc3[nH]2)c2ccccc2n1C,–,–,32,–
OCCN=c1cc(-c2ccccc2)oc2ccc(Cl)cc12,–,–,40,–
COc1cccc(C2=NCCc3cc4c(cc32)OCO4)c1OC,–,–,–,–
COc1cc(CCC(=O)OCC(=O)Nc2ccc(C)cc2Cl)cc(OC)c1OC,–,–,–,–
Cc1ccc2nc(-c3ccc(NC(=O)COCC(=O)O)cc3)sc2c1,–,–,–,136.4
COc1cccc(CNC(=O)CCS(=O)(=O)Cc2ccc(C)cc2)c1,–,–,–,–
SMILES,UGM FP inh,Rv3671c inh,GDH-TPI counter,Mtb FBA inh
CCCCN(CC)CCNC(=O)c1cn(-c2ccc(Cl)cc2)c(=O)c2ccccc12,–,–,–,–
CC(=O)N1CCc2cc(S(=O)(=O)CCC(=O)N(C)Cc3ccco3)ccc21,–,–,–,–
O=C(NCC1CCCN1S(=O)(=O)c1cccs1)c1c(F)cccc1F (stereo unspecified),–,–,–,–
C=CC(=O)Nc1ccc(N(C)c2ccnc(Nc3ccc(N4CCN(C)CC4)cc3)n2)cc1,·,–,–,–
O=C(O)c1cccc(-c2ccc(/C=N/NC(=O)c3cccnc3)o2)c1,–,–,57,–
CCOC(=O)c1c(C)[nH]c(C(=O)COC(=O)/C=C/c2ccc(OCC#N)c(OC)c2)c1C,–,–,–,–
O=c1cc(-c2ccc(O)cc2)oc2c(O)c(O)c(O)c(O)c12,–,–,37,–
CCC(=O)OCc1cc(=O)oc2ccc3ccccc3c12,–,–,–,170.0
OCCCNc1nc(-c2ccccc2)c2cc(Br)ccc2n1,–,–,–,–
N=c1c(C(=O)NCc2ccco2)cc2c(=O)n3ccccc3nc2n1CCc1ccccc1,–,–,–,126
COc1ccc(OC)c2[nH]c(C(=O)N/N=C/c3ccccc3O)cc12,–,–,–,–
CCN(C(C)=O)c1cnc(C=NNC(N)=S)c2ccccc12,·,·,34,–
COc1ccc(OC)c(C(=O)COC(=O)c2ccc([N+](=O)[O-])o2)c1,–,–,–,–
COc1cc2ccc(C(C)=NNC(N)=S)cc2cc1OC,·,·,42.5,–
O=C(N/N=C/c1ccc([N+](=O)[O-])o1)c1cc(-c2ccncc2)nc2ccccc12,–,–,40,–
